Screening data deposited in PubChem BioAssay by Broad Institute.
F508del corr = F508del CFTR correction, initial screen, CFBE line, single point. CFBE cells, YFP halide quenching; stimulated with forskolin plus potentiator P3; % fluorescence drop versus neutral controls. activity (quench increase), % at 7.58 µM. actives 0.36% (n = 350,000). AID 720511, 2013;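 active = mean added fluorescence quench of at least 8% versus neutral control, with both replicates also reaching 8%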;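 also: cells transiently co-express mutant CFTR-F508del with the halide-sensitive YFP; corrector assay measuring rescue of mutant channel to the surface after 24 h compound exposure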
ERAP1 inh = human ERAP1 aminopeptidase inhibitors, primary screen, biochemical, single point, plate reader; Endoplasmic reticulum aminopeptidase 1 (Homo sapiens), Q9NZ08; recombinant ERAP1, Leu-AMC fluorescence, 60 min; inhibition, % at 10.7 µM; actives 0.15% (n = 340,000);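 active = mean replicate inhibition of at least 30%, or all replicates individually reaching that 30% level; inactive = mean below 30% and not every replicate reaching it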;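 also: 0% = neutral control wells and 100% = L-leucinethiol positive control wells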
Target sequence (Q9NZ08 whole entry, looked up): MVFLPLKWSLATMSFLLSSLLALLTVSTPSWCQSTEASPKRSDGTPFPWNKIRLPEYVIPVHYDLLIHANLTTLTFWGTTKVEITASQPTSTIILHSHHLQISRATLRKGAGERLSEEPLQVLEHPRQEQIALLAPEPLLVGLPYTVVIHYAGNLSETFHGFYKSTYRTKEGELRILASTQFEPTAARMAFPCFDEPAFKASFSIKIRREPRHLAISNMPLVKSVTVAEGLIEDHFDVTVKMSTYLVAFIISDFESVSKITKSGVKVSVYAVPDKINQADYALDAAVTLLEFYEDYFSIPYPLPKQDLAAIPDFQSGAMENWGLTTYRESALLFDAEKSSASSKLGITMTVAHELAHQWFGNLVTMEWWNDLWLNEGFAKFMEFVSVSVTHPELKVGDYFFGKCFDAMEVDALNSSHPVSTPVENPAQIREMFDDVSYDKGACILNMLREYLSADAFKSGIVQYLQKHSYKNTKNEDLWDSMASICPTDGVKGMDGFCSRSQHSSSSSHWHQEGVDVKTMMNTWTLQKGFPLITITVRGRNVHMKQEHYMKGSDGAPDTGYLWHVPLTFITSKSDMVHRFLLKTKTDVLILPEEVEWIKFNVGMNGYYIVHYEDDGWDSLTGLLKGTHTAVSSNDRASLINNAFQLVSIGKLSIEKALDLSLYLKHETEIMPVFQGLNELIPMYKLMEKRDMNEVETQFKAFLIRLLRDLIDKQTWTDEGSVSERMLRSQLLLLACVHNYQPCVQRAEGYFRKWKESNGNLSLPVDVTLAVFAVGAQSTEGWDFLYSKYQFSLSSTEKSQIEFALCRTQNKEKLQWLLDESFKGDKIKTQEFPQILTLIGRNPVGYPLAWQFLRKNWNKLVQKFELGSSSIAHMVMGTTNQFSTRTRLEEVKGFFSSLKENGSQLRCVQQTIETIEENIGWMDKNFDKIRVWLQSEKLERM
Ecoli rRNA inh = reduced GFP signal of wild-type E. coli, primary screen, bacterial rRNA inhibitor project, GFP/RFP fluorescence, OD600, single point; E. coli WT GFP vs humanized-ribosome RFP mutants, 24 h; active compounds read low; DMSO median 0, no signal -100; GFP signal change (wild-type ribosome), % (no concentration beside the values); actives 1.6% (n = 350,000);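 active = significant combined selectivity score with lowered wild-type GFP, culture density cut under 30%, mutant RFP and density less affected; inactive = any of these conditions unmet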
PvdQ inh = P. aeruginosa PvdQ acylase inhibitors, primary screen, biochemical, fluorescence, plate reader and imaging, single point; PvdQ acylase [Pseudomonas aeruginosa LESB58]; purified PvdQ acylase; inhibition, % at 10 µM; actives 0.063% (n = 340,000); in the data active = inhibition above about 30%, passing the limit was not always enough;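 also: 0% = vehicle neutral wells and 100% = reference inhibitor wells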
ARNT-TACC3 inh = disruptors of ARNT/TACC3 protein interaction, primary screen, biochemical, AlphaScreen, single concentration | AlphaScreen His-ARNT PAS-B/GST-TACC3 binding, luminescence; TACC3 fragment carries E629A point mutation | inhibition, % at 9.99 µM | Transforming acidic coiled-coil-containing protein 3 (Homo sapiens), Q9Y6A5 | actives 0.66% (n = 390,000);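 active = mean inhibition of replicates at least 50% and at least half of replicates each reaching 50%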;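 also: 0% = complete ARNT plus TACC3 wells and 100% = ARNT alone without TACC3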
Numbers without * were called inactive; . = no result given. Compounds with a hit are over-represented: about 2.1% of the library has one in this group of screens.

SMILES | F508del corr | ERAP1 inh | Ecoli rRNA inh | PvdQ inh | ARNT-TACC3 inh
COc1ccc2c(c1)c(C(C)=O)c(C)n2-c1ccc(C(C)=O)cc1 | -1 | -1 | 5 | -8 | -15
CCC(=O)Nc1ccc2c(c1)C(=O)N(C)C[C@@H](OC)[C@@H](C)CN(C(=O)Cc1ccccn1)[C@H](C)CO2 | 2 | 0 | 2 | . | 10
COc1ccc(Cl)cc1NC(=O)NC(C)C | 2 | -1 | 5 | -16 | .
O=C(N/N=C/c1ccccc1O)C1(O)c2ccccc2-c2ccccc21 | . | . | . | 9 | .
CCN(CC)c1ccc(N=Cc2ccccc2[N+](=O)[O-])cc1 | . | 0 | -32* | -4 | 41
O=C(O)c1ccn2c(C(=O)c3ccccc3)c(-c3ccccc3)cc2c1 | 1 | 3 | -26* | -10 | -23
CC(C)(C)N(Cc1ccccc1)C(=O)CN1C(=O)c2ccccc2S1(=O)=O | -1 | -2 | -24* | -9 | 1
O=C(c1ccco1)c1nnn(Cc2ccccc2)c1-c1ccccc1 | 2 | 9 | -36* | 16 | 13
Cc1oc(-c2ccc(-c3ccccc3)cc2)nc1CN(C)C1CCOC1 (stereo not given) | 1 | 2 | -23* | -11 | 5
O=c1c(C/C=C/c2ccccc2)c(O)ccn1Cc1ccc(Cl)cc1Cl | -2 | -1 | -19 | -7 | -4
CO[C@@H]1CN(C)C(=O)c2cc(NC(=O)CC(F)(F)F)ccc2OC[C@H](C)N(C(=O)c2ccccc2F)C[C@@H]1C | 0 | 1 | 0 | . | .
CO[C@@H]1CN(C)C(=O)c2cc(NC(=O)C3CC3)ccc2OC[C@H](C)N(CCc2ccccc2)C[C@H]1C | -4 | . | -5 | . | -2
COC(=O)Nc1cc(C(=O)c2ccc(Cl)cc2Cl)c[nH]1 | 3 | -2 | -47* | -8 | -13
O=C(O)c1ccccc1Nc1ccccc1 | -3 | -2 | . | -4 | -5
CC(NC(=S)Nc1ccc([N+](=O)[O-])cc1)c1ccncc1 (stereo not given) | 0 | -6 | -27* | 2 | 2
CCC(=O)Nc1ccc2c(c1)OC[C@@H](C)N(C(=O)NC1CCCCC1)C[C@@H](C)[C@H](OC)CN(C)C2=O | -1 | -3 | 0 | . | -4
CCn1c(C)csc1=NC(=O)c1ccccc1O | -1 | 0 | -23* | 12 | -7
CCCC#Cc1ccc([C@@H]2[C@@H](CO)N3C(=O)CN(C(=O)c4cccc(F)c4)C[C@H]23)cc1 | . | . | 3 | . | .
COc1ccc(/C=C/C(=O)NCCc2nc3ccccc3[nH]2)cc1 | -3 | -1 | -26* | 7 | 4
C[C@@H]1CN([C@@H](C)CO)C(=O)c2cccc(NC(=O)Nc3ccccc3)c2O[C@H]1CN(C)S(=O)(=O)c1cn(C)cn1 | 2 | -7 | 2 | . | -5
NC(=O)CSCc1c(Cl)cccc1Cl | 2 | -3 | 8 | -6 | -2
COc1ccc(-c2nc3ccccc3s2)cc1 | . | -4 | -5 | 67* | .
CC(C)(C)C(=O)N1CCN(c2ccnc3cc(Cl)ccc23)CC1 | 1 | -4 | -13 | 16 | -4
Cc1cc(Cl)n2ncc(-c3ccccc3)c2n1 | -1 | 7 | -33* | -26 | -29
CC[C@H]1OC(=O)[C@H](C)[C@@H](O[C@H]2C[C@@](C)(OC)[C@@H](O)[C@H](C)O2)[C@H](C)[C@@H](O[C@@H]2O[C@H](C)C[C@H](N(C)C)[C@H]2O)[C@](C)(O)C[C@@H](C)C(=O)[C@H](C)[C@@H](O)[C@]1(C)O | 9.0* | -4 | . | -1 | -1
COc1ccc([Si](C)(C)[C@H]2[C@H](CCO)O[C@@]3(C(=O)N4c5c(cc(OC)cc53)C(C)=CC4(C)C)[C@@H]2C)cc1 | 6 | 2 | . | . | 42
CC(=O)c1ccc(NC(=O)Nc2ccc(Br)cc2C)cc1 | -1 | . | -19* | 8 | 1
COc1cc(/C=C2\SC(=S)N(CC(=O)O)C2=O)ccc1OS(=O)(=O)c1ccc(C)cc1 | -1 | -7 | -18* | 8 | 3
CN(C)C(=O)c1cccc(-c2ccc([C@@H]3[C@@H](CO)N4C(=O)CN(C(=O)C5CCCCC5)C[C@H]34)cc2)c1 | 0 | 1 | 5 | . | .
